The whole screen tested about 1,600 compounds, of which about 20 (1%) showed an effect of 50% or more. Shown is part of a subset that was picked to be rich in strong results.
System: T1, E. coli pLC1021 (luc-trpAt trans-translation reporter)
T1 construct: pLC1021 luc-trpAt reporter strain
Parameters: species or system Escherichia coli pLC1021; luc-trpAt non-stop luciferase reporter; luminescence rises when trans-translation is inhibited; normalized to KKL-35 and DMSO
Settings: reporter signal, KKL-35 = 100%; rise means trans-translation inhibition; 2 h, 20 µM
Description: The luciferase screen was performed as previously described ([16]). […] 48 µL of cells was transferred to white 96-well plates, and 2 µL DMSO or 20 µM compound, or 20 µM KKL-35 was added. Plates were sealed with adhesive film, vortexed gently to mix, and incubated at room temperature for 2 h. 50 µL Bright-Glo reagent (Promega, Madison, WI) was added to each well, and the plates were sealed with adhesive film, vortexed vigorously, and incubated for an additional 10 min at room temperature. Luminescence was measured at 560 nm using a SpectraMax i3 microplate reader and readings for each plate were normalized to the average of three KKL-35-treated wells (positive control) and three DMSO-treated wells (negative control) within the plate to correct for plate-to-plate and day-to-day variations. Results from at least two biological repeats were averaged, and GraphPad Prism was used to plot the data. We screened a library of 1,601 anti-tubercular small molecules for their ability to inhibit trans-translation using a luciferase reporter in Escherichia coli. In this luc-trpAt reporter, the firefly luciferase gene has a trpA transcriptional terminator before the stop codon, such that luciferase is translated from a non-stop mRNA ([16]). When trans-translation is active, the luciferase will be tagged and degraded, but when trans-translation is inhibited, active luciferase will accumulate, resulting in a luminescent signal when luciferin is added. Luciferase activity was measured after growth in the presence of compounds from the library at 20 µM, using the known trans-translation inhibitor KKL-35 as a positive control (Fig. 1A) ([16], [17]). Compounds with activity one standard deviation above the median were scored as positive (Fig. S1 and Table S1).

Compound	% activation
CC(C)(C)C(=O)CC1(O)Oc2ccccc2N=C1C=C(O)C(C)(C)C (stereo not shown) [KKL-1740]	6%
CC(=O)Nc1ccc2cccc(O)c2n1 [KKL-0957]	55%
COc1ccc(-c2cncc(-c3cc(N4CCN(CCO)CC4)nc(-c4ccccc4)n3)c2)cc1 [KKL-1682]	0%
CCC1CCCCN1C(=O)COC(=O)c1cc2ccccc2cc1O (stereo not shown) [KKL-0823]	0%
CCN(CC)c1ccc(NC(S)=NCCc2ccc(OC)c(OC)c2)cc1 [KKL-1550]	0%
CNc1nc(SCC(=O)N(C)Cc2ccc(Cl)s2)nc2ccccc12 [KKL-1768]	0%
CC(=O)NC(=S)NNC(=O)c1ccc(C)c(Br)c1 [KKL-0065]	186%
Cc1ccc2[nH]c3c(c2c1)CCCC3NCCCOc1ccc(F)cc1 (stereo not shown) [KKL-0771]	84%
O=C(NCCCc1ccc(F)cc1)c1cc(-c2ccccn2)[nH]n1 [KKL-0693]	0%
O=C(NCc1cc(Cl)cc(Cl)c1)c1c(C(F)(F)F)nc2ccccn12 [KKL-1807]	0%
O=C(Oc1c(Cl)cc(Cl)c2cccnc12)c1ccc([N+](=O)[O-])cc1 [KKL-0754]	96%
COc1ccc(OC)c(NC(=O)Nc2ccc(Cl)c(C(F)(F)F)c2)c1 [KKL-1544]	0%
NC1CCc2nc(-c3cccnc3)nc(Nc3ccc(Cl)cc3)c2C1 (stereo not shown) [KKL-0540]	119%
Cc1ccc(-n2cc(CN(C)Cc3cc(C)[nH]n3)c(-c3ccc(F)cc3)n2)cc1 [KKL-0319]	0%
Cc1ccc(C(=O)NC[C@H]2C[C@@H]3CCN2C[C@@H]3c2cc(-c3ccc4ccccc4c3)nn2C)cc1 [KKL-0337]	0%
CCc1ccc(Nc2nnc(SCc3cc(C)on3)s2)cc1 [KKL-1791]	0%
CCCOC(=O)CSc1nnc(-c2cc(OC)c(OC)c(OC)c2)o1 [KKL-1095]	0%
Nc1cccnc1Nc1ccc(Cl)cc1 [KKL-1858]	0%
Oc1ccc(Br)c2cccnc12 [KKL-0093]	371%
CCc1cc(C(=O)OC)c(N=C(S)NCc2ccc(Cl)c(Cl)c2)s1 [KKL-1547]	0%
CCn1ccnc1CN(C)Cc1cn(-c2ccc(C)cc2)nc1-c1ccc(F)cc1 [KKL-0657]	0%
CC(C)c1ccc(OCC(=O)NNC(=S)NC(=O)c2ccco2)c(Br)c1 [KKL-0743]	24%

Compound	% activation
O=C(Nc1nnc(-c2ccc(Cl)s2)o1)c1ccc(Cl)s1 [KKL-1762]	0%
Cc1ccc(-n2cc(CNCCCn3ccnc3)c(-c3cccc(C)c3)n2)cc1 [KKL-0662]	0%
CC12CC3CC(C)(C1)CC(CNCc1ccccc1O)(C3)C2 [KKL-1484]	3%
Oc1cccc2ccc(/C=C/c3cccc(F)c3)nc12 [KKL-1464]	18%
c1cnc2c(c1)ccc1cccnc12 [KKL-0825]	8%
CSCCC(=O)N1CCCC(C(=O)Nc2cccc(-c3cccc(C)c3)c2)C1 (stereo not shown) [KKL-0499]	0%
O=C(Nc1ccc(F)cc1)NC1CCCCCCC1 [KKL-1335]	0%
CCOC(=O)c1cnc(-n2nc(C)cc2C)nc1Nc1ccc(N(C)C)cc1 [KKL-0889]	0%
CCOc1ccc2nc(NC(=O)c3ccccn3)sc2c1 [KKL-0810]	0%
COc1ccc(Nc2nc(NC3CCNC3)nc3cc[nH]c(=O)c23)cc1CC(=O)c1ccccc1 (stereo not shown) [KKL-1883]	335%
OC(CN1CCC2(CC1)CC(O)c1cc(F)ccc1O2)c1ccc2c(c1)CCCC2 (stereo not shown) [KKL-0925]	0%
Cc1nc2ccccn2c1C(=O)Nc1ccc(C(C)(C)C)cc1 [KKL-1770]	0%
O=C(CN1CCN(Cc2ccccc2)CC1)Nc1ccc([N+](=O)[O-])cc1C(=O)c1ccccc1 [KKL-1480]	0%
O=C(Nc1cccc(Cl)c1)Nc1ccccc1OC(F)(F)C(F)F [KKL-0431]	21%
COC(=O)CSc1nc(N)c2c3c(sc2n1)CCCC3 [KKL-0994]	9%
CCCc1cc2c(=O)c(-c3ccc4c(c3)OCCCO4)coc2cc1OCC(=O)OCC [KKL-1419]	0%
Fc1cccc(Oc2cc(C3CCCNC3)nc(-c3ccncc3)n2)c1 (stereo not shown) [KKL-1670]	3%
O=C(Oc1c(Cl)cc(Cl)c2cccnc12)c1ccccc1[N+](=O)[O-] [KKL-1418]	90%
COC(=O)COc1ccc2c(=O)c(-c3ccccc3Cl)c(C)oc2c1 [KKL-0748]	0%
N#Cc1ncn(-c2ccc3nnc(C(F)(F)F)n3n2)n1 [KKL-1886]	0%
CC(=O)NC(=S)NNC(=O)c1ccc(C(C)(C)C)cc1 [KKL-0588]	143%
Cc1oc2ccccc2c1CN(CCCn1ccnc1)Cc1cccc(F)c1 [KKL-0544]	0%

Compound	% activation
COc1ccc(C(=O)NC(=S)Nc2ccc(N3CCCCC3)cc2)cc1OC [KKL-1472]	0%
Cn1nc(-c2ccc3ccccc3c2)cc1[C@H]1CN2CC[C@H]1C[C@@H]2COC(=O)Nc1cccc(C(F)(F)F)c1 [KKL-0323]	0%
CCOC(=O)c1ccc(NC(=O)C2C(=O)N(C)C3(C)CC2c2ccccc2O3)cc1 (stereo not shown) [KKL-1246]	0%
CCC(C)c1ccc(O)c(NC(=S)NC(=O)c2ccc(-c3ccc(Cl)cc3)o2)c1 (stereo not shown) [KKL-0745]	0%
O=[N+]([O-])c1cccc(NC(S)=Nc2ccc(Cl)c(C(F)(F)F)c2)c1 [KKL-1319]	0%
CCC(Sc1nc2ccccc2o1)C(=O)Nc1nnc(C)s1 (stereo not shown) [KKL-1356]	2%
Cc1oc(-c2ccc3ccccc3c2)nc1CN1CCN(c2cnccn2)CC1 [KKL-0659]	0%
CN1CCN(c2ccc(NC(=S)NC(=O)c3ccc(-c4cccc(Cl)c4)o3)cc2)CC1 [KKL-0357]	18%
Cc1ccccc1/C=C/c1ccc2cccc(O)c2n1 [KKL-0432]	11%
C(=C\c1nc(N2CCCC2)c2ccccc2n1)/c1ccccc1 [KKL-1269]	0%
c1ccc(-c2nc3c(c(N4CCN(Cc5cc6ccccc6[nH]5)CC4)n2)CCC3)cc1 [KKL-0483]	0%
COc1cc(CN(CCCn2ccnc2)Cc2ccc(C)s2)cc2c1OCO2 [KKL-0341]	9%
Clc1ccc(Nc2nc(-c3ccccn3)cs2)nc1 [KKL-1793]	0%
COc1ccc(C(=O)Oc2cccc3cccnc23)cc1[N+](=O)[O-] [KKL-1648]	0%
CCOC(=O)/C(C#N)=C/c1ccc(-c2ccc(F)cc2)o1 [KKL-0788]	0%
OC(CN1CCC(O)(c2ccc(F)cc2)CC1)c1ccc(-c2ccccc2)cc1 (stereo not shown) [KKL-0933]	0%
CCOC(=O)c1c(NC(=O)COc2ccc(C(C)C)cc2)sc2c1CCC2 [KKL-1530]	0%
CCn1cc(C(=O)O)c(=O)c2cc(F)c(N3CCNCC3)cc21 [KKL-0831]	56%
CCc1ccc(C2CC(C(F)(F)F)n3ncc(C(=O)NCc4cccs4)c3N2)cc1 (stereo not shown) [KKL-1779]	0%
Cc1ccc(-n2cc(CNC(C)c3csc(C)n3)c(-c3cccc(C)c3)n2)cc1 (stereo not shown) [KKL-0500]	0%
CCOC(=O)CSc1nc(C#N)c(SCC(=O)OCC)s1 [KKL-0955]	12%
O=C(Nc1ccc2c(c1)CN(C(=O)/C=C/c1cccs1)CC2)c1ccncc1 [KKL-0616]	0%

Compound	% activation
CC(=O)NC(=S)NNC(=O)c1ccc(-c2ccccc2)cc1 [KKL-0063]	99%
COc1ccccc1C(=O)NNC(=S)NC(=O)c1ccc(-c2ccccc2)cc1 [KKL-0561]	11%
NC1CCc2nc(-c3ccncc3)nc(Nc3ccc(C(F)(F)F)cc3)c2C1 (stereo not shown) [KKL-0539]	620%
NC1CCc2nc(-c3cccnc3)nc(Nc3ccc(C(F)(F)F)cc3)c2C1 (stereo not shown) [KKL-0526]	137%
Cc1ccc(C(=O)NC(=S)Nc2ccc(S(=O)(=O)NC(C)C)cc2)cc1Br [KKL-0593]	0%
O=[N+]([O-])c1cc(O)c2ncccc2c1 [KKL-0003]	46%
CN(CCn1ccnc1)Cc1cn(Cc2ccccc2)nc1-c1cc2ccccc2o1 [KKL-0649]	0%
Cc1cnc(N2CCN[C@@H](Cc3ccccc3)C2)nc1Oc1ccc(-n2ccnc2)cc1 [KKL-1724]	6%
O=C(Nc1ccc(Cl)cc1C(F)(F)F)c1ccc([N+](=O)[O-])o1 [KKL-0712]	0%
Cc1ccc(-c2csc(-c3ccncc3)n2)cc1C [KKL-0956]	0%
Cc1ccccc1CN1CC[C@@H]2[C@H](C1)[C@@H](c1ccc(F)cc1)CN2C(=O)C(C)C [KKL-1218]	2%
CCCC(=O)NC(=S)Nc1ccc(N2CCN(C(=O)c3cccs3)CC2)c(Cl)c1 [KKL-0912]	0%
O=C(c1cnn(C(=O)c2ccco2)c1)c1cc(F)ccc1O [KKL-1685]	3%
CC(C)(C)c1cc(Cl)c(O)c(NC(=S)NC(=O)c2cccc3ccccc23)c1 [KKL-0905]	0%
Cc1cccc(NC(=S)NC(=O)CC23CC4CC(CC(C4)C2)C3)c1 [KKL-1311]	0%
CCOC(=O)COc1ccc(S(=O)(=O)Nc2c(C)cccc2CC)cc1 [KKL-1460]	0%
COc1ccc(CNCc2cn(-c3cccc(F)c3)nc2-c2ccc(C)o2)cc1 [KKL-0321]	0%
O=C(Nc1nc(-c2ccccn2)cs1)c1ncc(Cl)c(Cl)c1Cl [KKL-0390]	10%
CCOC(=O)Cc1csc(NC(=O)c2c(O)c3ccccc3n(CCC(C)C)c2=O)n1 [KKL-1615]	75%
